The list is not random: actives were taken first. Their share in the collection is about 2.9%.
PLC-gamma1 inh = PLC-gamma1 enzyme inhibitors, primary screen, biochemical, fluorescence, purified enzyme; 1-phosphatidylinositol 4,5-bisphosphate phosphodiesterase gamma-1 (Homo sapiens), P19174; fluorogenic substrate; inhibition, % at 12.2 µM; actives 0.84% (n = 370,000); in the data active means inhibition above about 9.5%
ADAM10 inh = human ADAM10 inhibitors, primary screen, biochemical, QFRET, HTS; inhibition, % at 7 µM; actives 0.62% (n = 370,000); recombinant ADAM10, EDANS/DABCYL FRET peptide cleavage, 3 h; Disintegrin and metalloproteinase domain-containing protein 10 (Homo sapiens), O14672;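 active means inhibition above a per-campaign cutoff equal to the mean of compounds falling between control-based bounds plus 3 SD, cut at about 20% in these data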;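 further: 0% = DMSO wells while the 100% control is not disclosed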
Target sequence (O14672 214-748 limits assumed): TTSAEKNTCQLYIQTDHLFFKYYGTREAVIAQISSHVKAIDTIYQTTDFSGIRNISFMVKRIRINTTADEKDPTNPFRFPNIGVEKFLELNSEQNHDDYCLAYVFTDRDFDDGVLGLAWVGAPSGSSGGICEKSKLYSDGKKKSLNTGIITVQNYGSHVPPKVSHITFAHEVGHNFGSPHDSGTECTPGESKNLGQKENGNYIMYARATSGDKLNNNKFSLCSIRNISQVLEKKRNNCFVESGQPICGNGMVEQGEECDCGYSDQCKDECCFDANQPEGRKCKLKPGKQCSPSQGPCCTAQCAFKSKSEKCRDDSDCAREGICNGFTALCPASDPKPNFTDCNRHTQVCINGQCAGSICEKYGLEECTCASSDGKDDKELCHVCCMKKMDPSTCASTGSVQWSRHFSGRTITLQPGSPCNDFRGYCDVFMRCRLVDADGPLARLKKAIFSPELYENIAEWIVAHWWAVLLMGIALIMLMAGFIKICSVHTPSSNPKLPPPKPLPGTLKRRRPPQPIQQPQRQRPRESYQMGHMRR
proKLK7 act = proKLK7 zymogen activators, primary screen, biochemical, fluorescence intensity. activation, % at 7 µM. AID 652039, 2013. Kallikrein-7 (Homo sapiens), P49862. purified proKLK7, EDANS-DABCYL substrate fluorescence; 100% is mature enzyme control, 0% vehicle. actives 0.9% (n = 370,000);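 active means activation above the mean of all tested compounds plus 3 SD, computed per campaign excluding outliers beyond control limits, cut at about 13% in these data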
ADAM17 inh = ADAM17 inhibitors, primary screen, biochemical, QFRET. recombinant ADAM17, EDANS/DABCYL FRET peptide cleavage. inhibition, % at 6.95 µM. actives 0.83% (n = 370,000). AID 720648, 2013;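 active means inhibition above the mean of compounds lying between control limits plus 3 SD, set per campaign, cut at about 8.5% in these data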;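 further: 0% = DMSO-only wells as the low control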
PLCb3 inh = human PLC-beta3 inhibitors, primary screen, biochemical, fluorescence; Purified PLC-beta3, fluorogenic substrate; inhibition, % at 12.2 µM; actives 0.18% (n = 370,000); in the data active means inhibition above about 11%;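 further: 0% = median of compound wells on plate and 100% = full blocker control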
ADAM10 confirm = human ADAM10 inhibitors, confirmation, biochemical, QFRET, triplicate | shares compounds with ADAM10 inh | ADAM10 QFRET peptide cleavage, EDANS fluorescence | inhibition, % at 6.95 µM | actives 1% (n = 2,100) | AID 743208, 2013;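 active means inhibition above about 20% chosen separately for each screening run, limit read from the data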;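 further: 0% = DMSO wells and 100% = marimastat wells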
ADAM17 counter = ADAM17 inhibitors, counter-screen for ADAM10 exosite inhibitor project, biochemical, QFRET, high throughput | shares compounds with ADAM10 inh | ADAM17 QFRET peptide cleavage, EDANS fluorescence | inhibition, % at 6.95 µM | actives 0.5% (n = 2,100);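 active means mean triplicate inhibition above the solvent-only control wells' mean plus 3 SD, cut at about 12% in these data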;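 further: 0% = DMSO wells and 100% = marimastat wells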
ADAM10 ctr = ADAM10 inhibitors, counter-screen for ADAM17 exosite inhibitor project, biochemical, FRET, human ADAM10. actives 47% (n = 2,900). AID 743256, 2014. shares compounds with ADAM17 inh. inhibition, % at 6.95 µM. recombinant ADAM10, EDANS/DABCYL FRET peptide cleavage, 3 h;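 active means mean inhibition over the triplicate runs exceeds the activity threshold set in the earlier primary screen, cut at about 20% in these data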;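 further: 0% = DMSO wells and 100% = marimastat wells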
ADAM17 confirm = ADAM17 inhibitors, hit retest, confirmation, biochemical, QFRET peptide cleavage; shares compounds with ADAM17 inh; recombinant ADAM17, EDANS/DABCYL QFRET peptide cleavage; inhibition, % at 6.95 µM; actives 65% (n = 2,900); AID 743257, 2014;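 active means mean inhibition across replicates above the hit cutoff set in the primary screen, cut at about 8.5% in these data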;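 further: 0% = DMSO wells and 100% = marimastat wells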
* = called active by the depositor; . = no result given.

SMILES | PLC-gamma1 inh | ADAM10 inh | proKLK7 act | ADAM17 inh | PLCb3 inh | ADAM10 confirm | ADAM17 counter | ADAM10 ctr | ADAM17 confirm
CCC[C@H]1[C@@H](NC(=O)C(c2ccccc2)c2ccccc2)CC[C@@]23CCCN2C(=O)CCC[C@@H]13 | 0 | 0 | . | 0 | -1 | . | . | . | .
CN(CCc1ccccc1)C(=O)c1cc(COc2cccc(C(F)(F)F)c2)on1 | 2 | 21* | 0 | 1 | -12 | 3 | 1 | . | .
COc1cccc(OCC(C)CN2CCC(C(O)(c3ccccc3)c3ccccc3)CC2)c1 (stereo not drawn) | 6 | 3 | 1 | 5 | 2 | . | . | . | .
CN(C(=O)[C@H]1O[C@@H](n2cnc3c(=O)[nH]c(N)nc32)[C@H](O)[C@@H]1O)C1CCCCC1 | 2 | -1 | 0 | -1 | -1 | . | . | . | .
COc1ccc(C(C(=O)NC2CCCC2)n2c(C3CCN(C(C)=O)CC3)nc3ccccc32)cc1 (stereo not drawn) | 4 | -7 | 0 | 1 | 2 | . | . | . | .
Cc1ccc(NC(=O)CSc2nn(-c3ccccc3)c(=S)s2)cc1S(=O)(=O)N(C)C | 2 | 22* | 0 | 9.0* | 2 | 5 | 2 | 33* | 19*
CCc1ccc(NC(=O)c2ccc(F)c(S(=O)(=O)NCC3COc4ccccc4O3)c2)cc1 (stereo not drawn) | 1 | 29* | 1 | 13* | 4 | 12 | 4 | 43* | 19*
CCCNC(=O)C(Cc1ccccc1)NC(=O)c1ccccc1 (stereo not drawn) | 0 | 1 | 0 | 6 | 10 | . | . | . | .
COc1ccc(/C=N/n2c(COc3ccccc3)n[nH]c2=S)cc1OC | 0 | -1 | -1 | -3 | -7 | . | . | . | .
Cc1ccc(NC(=O)COC(=O)/C=C/c2cccc(Cl)c2)cc1S(=O)(=O)N1CCOCC1 | 2 | 29* | 0 | 9.5* | 0 | 5 | 2 | 26* | 15*
O=C(NCC1COc2ccccc2O1)c1ccc(F)c(S(=O)(=O)N2CCOCC2)c1 (stereo not drawn) | 0 | 3 | 0 | -2 | 3 | . | . | . | .
O=C(NCC(c1ccccc1)c1ccccc1)[C@H](Cc1ccccc1)NC1(C(=O)NC2CCCCC2)CCCCCC1 | 0 | -1 | . | 0 | 1 | . | . | . | .
O=C(CC1CCCC1)N[C@@H](Cc1cccnc1)C(=O)N1CCC[C@H]1C(=O)NC1CCCC1 | -4 | 4 | 0 | -1 | 5 | . | . | . | .
O=C1CN(C(=O)CSc2nc3cc(Cl)ccc3c(=O)n2Cc2ccccc2)c2ccccc2N1 | -2 | 7 | 0 | -5 | -4 | . | . | . | .
O=C(NC1CCCCC1)[C@H](CSCc1ccccc1)N1Cc2ccccc2C1=O | 4 | 22* | 0 | 7 | 8 | 1 | 0 | . | .
COc1ccccc1NS(=O)(=O)c1cccc(N2CC(O)=C(c3ccccc3)C2=N)c1 | 2 | 2 | 0 | 1 | 0 | . | . | . | .
CCN(c1ccccc1)S(=O)(=O)c1cc(C(=O)Nc2ccc(Br)cc2)ccc1F | 0 | 24* | 0 | 12* | 3 | 8 | 3 | 26* | 13*
CCOC(=O)Cc1csc(NC(=O)CSc2ncnc3c2cnn3-c2ccccc2Cl)n1 | 3 | 26* | 1 | 8 | 1 | 1 | 2 | . | .
COc1ccc(NS(=O)(=O)c2cccc(N/C(=N\S(=O)(=O)c3ccccc3)c3ccc(F)cc3)c2)cc1 | 3 | 21* | 0 | 8.7* | 4 | 4 | 1 | 24* | 15*
CCOC(=O)c1ccc(NC(=O)C2CCCN(S(=O)(=O)c3ccc(F)cc3)C2)cc1 (stereo not drawn) | 8 | 25* | -1 | 8.8* | 0 | 1 | 1 | 17 | 13*
O=S(=O)(Nc1cc(C(F)(F)F)ccc1N1CCOCC1)c1ccc2ccccc2c1 | -2 | 24* | 0 | 8 | 1 | 6 | 3 | . | .
CCN1C(=O)[C@@H]2[C@@H](c3ccc(SC4CCCCC4)c(OC)c3)N3CCCC[C@@]3(C(=O)OC)[C@@H]2C1=O | -1 | 2 | 0 | -1 | 1 | . | . | . | .
COc1cc(/C=N/NC(=O)COc2ccc(Cl)cc2)ccc1OS(=O)(=O)c1ccc(C)cc1 | 3 | 27* | -1 | 11* | 6 | 15 | 4 | 51* | 34*
COc1ccc(CCN2C(=O)c3ccccc3NC2c2cc(Cl)c(O)c(OC)c2)cc1 (stereo not drawn) | -112 | -214 | 4 | -78 | -170 | . | . | . | .
O=C(O)c1ccc(N/N=C/c2ccncc2)cc1 | 4 | -2 | -1 | 1 | -4 | . | . | . | .
SMILES | PLC-gamma1 inh | ADAM10 inh | proKLK7 act | ADAM17 inh | PLCb3 inh | ADAM10 confirm | ADAM17 counter | ADAM10 ctr | ADAM17 confirm
Cc1ccccc1OCC(=O)N/N=C/c1ccc(N2CCOCC2)o1 | -3 | -2 | 0 | 0 | -14 | . | . | . | .
Clc1cccc(NCc2nnc(SCc3ccc(Cl)cc3Cl)o2)c1 | 6 | 31* | -1 | 9.3* | -2 | 4 | 2 | 20 | 14*
O=C(NCC(c1ccco1)N1CCCC1)c1ccccc1Sc1ccc(C(F)(F)F)cc1[N+](=O)[O-] (stereo not drawn) | -2 | -6 | 1 | 0 | -2 | . | . | . | .
c1ccc(CN2CCC(Nc3nc(-c4ccccc4)nc4ccccc34)CC2)cc1 | -1 | 21* | 0 | 8.9* | -1 | 8 | 3 | 22* | 15*
C=CCOc1ccc(Br)cc1/C=N/O | 1 | -6 | 0 | -2 | 1 | . | . | . | .
CCCCCC[C@@H](CCCc1ccccc1OC)CN(CCCC)S(C)(=O)=O | 3 | 3 | 0 | 0 | 4 | . | . | . | .
